Fluorescence intensity data for 27 compounds are collected here from PubChem BioAssay AID624483 (NMMLSC, 2012).

Out of some 360,000 compounds screened, about 11,000 (3.1%) were called active. Not shown: some 2% with an inconclusive outcome. The full list was thinned out, with actives kept by preference. Values without a mark were called inactive. Cut-off read from the data, not from the text of the source: active = fluorescence intensity above about 16000; inconclusive = no clear call, values can overlap the other calls; inactive = below that.

A short description of the test: counter-screen for toxin protease inhibitors: compound fluorescence, primary screen, artefact control for toxin protease inhibitor project, biochemical, multiplex microsphere, HTS (AID 624483). Particulars: compound autofluorescence counterscreen, microsphere flow cytometry; stronger effect = higher value. In general terms: Counterscreens check selectivity or assay interference.
As to `Cc1ccc(NC(=O)C2CCN(S(=O)(=O)c3ccc4c(c3)NC(=O)CO4)CC2)cc1C`, the fluorescence intensity was 6240.

As for `CC(C)CNS(=O)(=O)c1ccc(CCC(=O)NCc2ccc(Cl)cc2)cc1`, the fluorescence intensity was 3570.

In the case of `O=C(O)Cc1ccc(NC(=O)c2cccs2)cc1`, the fluorescence intensity is 19700 (active).

In the case of `CCOC(=O)c1cnc2c(c(C)nn2CC)c1Cl`, the fluorescence intensity is 4390.

Turning to `COc1ccc2c(c1)CCc1c(C(=O)N3CCc4ccccc4C3)noc1-2`, the fluorescence intensity is 21600 (active).

For the compound `CCOc1ccc(-c2nnn(CC(=O)N3CCN(c4ccc(F)cc4)CC3)n2)cc1OCC`, the fluorescence intensity is 6120.

For the compound `CCn1c(SCC(=O)Nc2cc(C)c(Cl)cc2OC)nnc1-c1ccco1`, the fluorescence intensity was 5870.

Consider `O=C1OC(OC(=O)c2ccccc2Br)C(N2CCOCC2)=C1Cl` (configuration not stated), for which the fluorescence intensity is 6700.

Turning to `Brc1ccc(C2=CC(c3ccco3)n3ncnc3N2)cc1` (configuration not stated), the fluorescence intensity was 9350.

In the case of `COc1ccc(S(=O)(=O)N2CCC(C(=O)NCc3ccco3)CC2)cc1C`, the fluorescence intensity is 3590.

With `CCOC(=O)c1nnn(-c2nc(OC)nc(N(C)C)n2)c1-c1ccccc1`, the fluorescence intensity is 4860.

As to `NC(=O)c1c(NC(=O)CSc2nnc(-c3ccco3)n2N)sc2c1CCCC2`, the fluorescence intensity is 2490.

Turning to `Cc1cc(Br)ccc1NC(=O)CCCOc1cc(=O)n(C)c2ccccc12`, the fluorescence intensity is 3350.

For the compound `CCN(CC)C(=O)c1ccc(NC(=O)c2cc(-n3cnnc3)ccc2Cl)cc1`, the fluorescence intensity was 23800 (active).

In the case of `COC(=O)c1ccc2nc(-c3cccc(Br)c3)c(Cc3ccccc3C(F)(F)F)n2c1`, the fluorescence intensity was 5960.

Take `CCN(CC)C(=O)CSc1nc2ccccc2o1`: the fluorescence intensity is 2780.

Consider `CC(C)CCC(C)NC(=O)c1ccc2nccnc2c1` (configuration not stated), for which the fluorescence intensity is 4050.

As for `OC(c1ccc(Cl)cc1)C(CN1CCOCC1)c1ccccc1` (configuration not stated), the fluorescence intensity is 3680.

For `CC(C)(C)C1C/C(=C/c2ccco2)C(=O)/C(=C/c2ccco2)C1` (configuration not stated), the fluorescence intensity was 3920.

As for `Cn1c(=O)c2cc(NC(=O)NCCc3cccs3)ccc2n1Cc1cccc(C(F)(F)F)c1`, the fluorescence intensity is 3800.

For the compound `CN(C)C(=O)c1cccc(-c2cnc3c(NC=O)cc(-c4ccc(F)cc4)cn23)c1`, the fluorescence intensity was 3680.

Take `CN(C(=O)Cn1nnc(-c2ccc(F)cc2)n1)C1CCS(=O)(=O)C1` (configuration not stated): the fluorescence intensity was 6480.

`CCCn1nc2cc(C(=O)NCc3ccccc3)ccc2c1OCC`: the fluorescence intensity is 4050.

In the case of `CCOC(=O)c1c(C)c(C(=O)NCCc2ccc(S(N)(=O)=O)cc2)c(C)n1CC`, the fluorescence intensity is 22600 (active).

Turning to `COc1ccc(NC2=CC(=S)NC(C)(C)C2)cc1`, the fluorescence intensity was 26300 (active).

Regarding `CCOc1ccc(Cl)cc1-c1cc(C(=O)NCc2cccs2)[nH]n1`, the fluorescence intensity was 3900.

On to `COc1ccc(/C=C/C(=O)Nc2c(C)nn(C)c2C)cc1COc1ccc(Br)cc1`, for which the fluorescence intensity was 8730.
